Assay outcomes: PubChem, National Center for Advancing Translational Sciences (NCATS)
KinaseGlo FLuc: blocks Kinase-Glo luciferase, a counter-screen artifact | Potency, µM (top dose mostly 38.3 µM), usual class: inhibitors | 0.28% of 200,000 active | AID 1379 | Kinase-Glo luciferase, ATP luminescence, 8 min; further: nearly all actives have a fitted effect of over 60% in size
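Luminescence was the read-out, taken after 8-minute incubation at ambient temperature. Luciferase turned over luciferin with 10 uM ATP in imidazole pH 7.2 buffer containing KCl, MgCl2, Tween 20 and BSA.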
VP16 counter: counter-screen for ROR gamma inhibitors: Gal4-VP16 reporter; Potency, µM (highest dose often 53.6 µM), actives largely listed as inhibitors; AID 2546; 3.5% of 310,000 active; Drosophila S2 Gal4-VP16 UAS-luciferase, luminescence, 20 h;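 further: Gal4-VP16 expression switched on by copper sulfate through the metallothionein promoter; nearly all actives have a fitted effect of over 50% in size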
RORgamma inh: inhibitors of mouse ROR gamma transcriptional activity; 5.4% of 310,000 active; Potency, µM (doses to about 53.6 µM), actives largely listed as inhibitors; Drosophila S2 Gal4-RORgamma UAS-luciferase reporter, 20 h; AID 2551; P51450; further: nearly all actives have a fitted effect of over 60% in size
Target sequence (P51450 whole entry, looked up, the tested form may be a part): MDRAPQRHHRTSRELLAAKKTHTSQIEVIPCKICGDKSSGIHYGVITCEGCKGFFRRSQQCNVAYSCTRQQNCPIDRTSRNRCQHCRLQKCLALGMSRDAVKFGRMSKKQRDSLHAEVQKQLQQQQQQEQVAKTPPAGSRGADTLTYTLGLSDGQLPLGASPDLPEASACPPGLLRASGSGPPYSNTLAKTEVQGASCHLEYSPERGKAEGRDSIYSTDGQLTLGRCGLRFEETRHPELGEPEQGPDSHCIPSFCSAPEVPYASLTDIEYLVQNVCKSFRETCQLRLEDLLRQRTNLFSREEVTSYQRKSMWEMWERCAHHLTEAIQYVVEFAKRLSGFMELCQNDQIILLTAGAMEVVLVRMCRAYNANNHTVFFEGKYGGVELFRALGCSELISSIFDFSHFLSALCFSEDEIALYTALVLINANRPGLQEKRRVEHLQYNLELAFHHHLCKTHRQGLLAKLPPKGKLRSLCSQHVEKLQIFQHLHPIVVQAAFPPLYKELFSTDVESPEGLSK
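ROR gamma transcriptional activity was tracked as Gal4-UAS luciferase output in stably transfected Drosophila Schneider cells, with compound added 1 hr before 700 uM copper sulfate induction and a 20 hr ambient-temperature incubation.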
Numbers stand for hits; 0 = inactive; ? = inconclusive; - = no result given; ! = not confirmed by another sample; [ ] = remark or other dose. The list is not random: actives were taken first. Their share in the collection is about 6.2%. The call rests on the fitted dose curve; in most records, active means well fitted curve in the direction sought with a large enough effect; inconclusive means small, poorly fitted or top-dose-only effect, or another doubt; inactive means no such curve, though single readings can be large; an effect the other way counts as inactive or inconclusive.

SMILES | KinaseGlo FLuc | VP16 counter | RORgamma inh
COc1cc(OC)cc(C2=NC3(CCC(C)CC3)NC2=S)c1 (stereo unspecified) | 0 | 0 | 1.41µM
COc1ccc(C2C(C(=O)c3ccccc3)=C(C)Nc3nc4ccccc4n32)cc1OC (stereo unspecified) | 0 | 0 | 0
Cc1cc2ccccn2c1C(=O)Nc1cccc(Cl)c1 | 0 | ? | 0
O=C1N/C(=C\c2ccc(O)cc2)C(O)=C1C=NCc1ccccc1 | 0 | ? | 4µM
COc1ccc(C2c3ccc4ccccc4c3Oc3ncn(CCCN(C)C)c(=N)c32)cc1 (stereo unspecified) | - | ? | 10µM
CS(=O)(=O)Nc1cccc(-c2cc(Nc3ccccc3)ncn2)c1 | - | 0 | ?
CCC(=O)NC(c1ccc(C)cc1)c1cc([N+](=O)[O-])c2cccnc2c1O (stereo unspecified) | 0 | 2.82µM | 2.51µM
CSc1ccc(/C=C/C(=O)N2CCN(c3ccccn3)CC2)cc1 | - | 0 | 12.6µM
CC1CC[C@@]2(OC1)OC1CC3C4CC[C@@H]5CC(O)CC[C@@]5(C)C4CC[C@]3(C)C1C2C (stereo partly specified) | 0 | 0 | 0
O=C(NC(=S)Nc1ccc(Cl)cn1)c1cccs1 | 0 | 1µM | ?
CC(C)(C)c1cc(Br)c(O)c(N=Nc2ccc(S(=O)(=O)N3CCOCC3)cc2)c1 | 0 | ? | 6.3µM
Cc1ccc(C=C2C(=O)c3ccccc3C2=O)s1 | 7.08µM | ? | 0
CCOC(=O)N1CCN(Cc2nnc(-c3ccccc3C)o2)CC1 | - | 0 | 0
O=C(NNC(=O)c1ccc(NC(=O)c2ccccc2)cc1)c1ccc(F)cc1 | - | 0 | 0
CSCC(C)N1CCC(n2nccc2NC(=O)CCOc2ccccc2)CC1 (stereo unspecified) | - | 0 | 0
Cn1cc(C(=O)c2ccc(Cl)cc2Cl)cc1C(=O)N/N=C(\N)COc1ccc(Cl)cc1Cl | 0 | 4µM | 1.4µM
CC#CCN1c2ccccc2[C@]23C[C@@H](C(=O)OC)N(C(=O)c4cccs4)C2=NC(C(=O)OC)=C(C(=O)OC)[C@H]13 | 0[7.66 µM] | - | -
Cc1cccc(-c2noc(CN(C(=O)c3ccc4c(c3)OCO4)C(C)C)n2)c1 | 0 | 0 | 0
COc1cccc(Nc2nc3ccccc3n2C(C)C)c1 | 0 | 0 | 0
CCN(CC)S(=O)(=O)c1ccc(N2CCCC2)c(NS(=O)(=O)c2ccc(F)cc2)c1 | 0 | 0 | 0
COc1ccc(/C=N/Nc2cc(N3CCOCC3)ncn2)c(OC)c1 | - | 0 | 0
O=C(Nc1ncc(Cl)cn1)c1cccs1 | 0 | 0 | 0
CN(C)C(/C=C/Nc1ccc(O)cc1)=C(C#N)C#N | 0 | 0 | 0
O=C(Cc1ccc(Cl)cc1)NC(=S)Nc1ccccc1N1CCOCC1 | 0 | 5µM | 5µM
CC(C)C(=O)N(Cc1ccc(F)cc1)Cc1nc2ccccc2c(=O)[nH]1 | 0 | 0 | 11µM
SMILES | KinaseGlo FLuc | VP16 counter | RORgamma inh
Cc1cc2cc(CNC(=S)NCc3ccccc3)ccc2n1C | 0 | ? | 17.8µM
COc1ccc(COC(=O)C2=C(C)NC(=O)NC2c2ccccc2F)cc1 (stereo unspecified) | - | 0 | 0[1.91 µM]
C=C1CC[C@H](O)C/C1=C/C=C1\CCC[C@]2(C)[C@@H]([C@H](C)CCCC(C)(C)O)CC[C@@H]12 | 0 | 11µM! | ?
COc1ccc(CNC(=O)C(c2ccco2)N(C(=O)c2csnn2)c2cccc(C)c2C)cc1 (stereo unspecified) | 0 | 0 | 0
O=C(CN(Cc1ccc(Cl)c(Cl)c1)S(=O)(=O)c1ccccc1)N/N=C\c1ccc2c(c1)OCO2 | 0 | 0 | 0
O=C(Cn1ncc(Cl)c(Cl)c1=O)c1ccc(Cl)cc1 | 0 | 0 | ?
CC(=O)NC1C(=O)N=C(SCC(=O)Nc2cccc(Cl)c2)NC1=O (stereo unspecified) | 0 | 0 | 0
COc1ccc(CCNC(=O)c2cc(C(=O)c3cc(Cl)ccc3O)cn(CCc3ccc(OC)cc3)c2=O)cc1 | 0 | 0 | ?
COc1ccc(CC(=O)OCC(=O)NCc2ccccc2Cl)cc1OC | 0 | 0 | 0
O=C(Nc1cc2c(=O)n(-c3ccc(Oc4ccccc4)cc3)ccc2oc1=O)c1ccccc1 | 0 | 0 | 0
O=C(/C=C/c1ccco1)NC(=S)Nc1ccc(O)c(-c2nc3ccccc3s2)c1 | 0 | 2µM | 2µM
O=[N+]([O-])/C=C\c1cc2ccccc2[nH]1 | 0[7.66 µM] | - | -
Cc1cccc(/C=N/n2c(C3CCCCC3)n[nH]c2=S)c1 | - | 7.1µM | 3.2µM
Cn1cnnc1SCC(=O)Nc1cc(S(=O)(=O)N2CCCCCC2)ccc1Cl | 0 | 0 | 0
c1ccc(CCNCCCOc2cccc3ccccc23)cc1 | - | 0 | 0[1.91 µM]
COc1cccc(/C=N\NS(=O)(=O)c2ccccc2)c1OC | - | 0 | 0
COCc1ccc(CN2CCc3c([nH]c4ccccc34)C2C(C)(C)C)o1 (stereo unspecified) | 0 | ? | 11µM
C/C=C/C(=O)Nc1cccc(C(F)(F)F)c1 | 0 | 0 | 0
CCNC(=O)[C@H]1O[C@H](n2cnc3c(N)nc(NCCc4ccc(CCC(=O)O)cc4)nc32)[C@@H](O)[C@@H]1O | 0 | 0 | 0
Cc1ccccc1-c1cc(C(=O)Nc2sc(C)c(C)c2C(N)=O)c2ccccc2n1 | 0 | 0 | 0
CC1CCC(NC(=O)C2CCN(S(=O)(=O)c3cccc4nonc34)CC2)CC1 (stereo unspecified) | - | 0 | 0
CCCCn1cnc2c(sc3nc4c(cc32)CSC(C)(C)C4)c1=O | 0 | 0 | 0
O=C(O)/C=C/C(=O)Nc1ccc(O)cc1 | - | 0 | 0
O=C(NCCC(=O)N1CCCC(C(F)(F)F)C1)c1ccc(Br)cc1 (stereo unspecified) | - | 0 | 0
O=c1[nH]c(Cc2ccc(F)cc2)nc2scc(-c3ccc(F)cc3)c12 | 0 | 0 | ?
SMILES | KinaseGlo FLuc | VP16 counter | RORgamma inh
COc1cc(=O)n2c(-c3ccccc3)csc2n1 | 0 | 0 | 0
COc1ccc(CNC(=S)Nc2cc(C)cc(C)c2)cc1 | 0 | 12.6µM | 3.98µM
C=C1CC[C@H](O)C/C1=C/C=C1\CCC[C@]2(C)[C@@H]([C@H](C)CC[C@@H](O)C(C)(C)O)CC[C@@H]12 | 0 | ? | 0
CCn1c(/N=C/c2ccc(OC)cc2O)nc2ccccc21 | - | ? | 20µM
CCSc1ncc(Cl)c(C(=O)Nc2ccccc2)n1 | 0 | 0 | 0
CC1CCCCC1NC(=O)CCNC(=O)N1CC(=O)Nc2ccccc21 (stereo unspecified) | - | 0 | 0
COc1ccc(-c2c3c([nH]c(=S)c2C#N)CCC3)cc1 | 0 | ? | 0
Cc1cccc(C(=O)Nc2onc(C)c2C#N)c1 | 0 | 0 | 0
CCc1n[nH]c(=S)n1/N=C/c1cccc2ccccc12 | - | 7.9µM | 7.1µM
O=C(N/N=C\c1ccc2c(c1)OCO2)c1ccco1 | - | 0 | 0
CCOC(=O)C(NC(C)=O)C(=O)Nc1ccc(C)cc1C (stereo unspecified) | 0 | 0[10 µM] | 0
O=C(N/N=C/c1cccc(OC2CSC2)c1)c1ccccc1O | 0 | 0 | 13µM
CCCN(Cc1ccccc1)C(=S)NC(=O)c1ccccc1[N+](=O)[O-] | 0 | 1µM | 0.35µM
Cc1cc(C(=O)N/N=C/c2ccccc2Br)no1 | 0 | 0 | 0
Cc1cccc(NS(=O)(=O)c2ccc(Br)s2)n1 | 0 | 0 | 0
COC(=O)[C@@H]1O[C@@H](SCCN)[C@@H](O)[C@H](O)[C@H]1O | 0[7.66 µM] | - | -
CSc1ncc(Cl)c(C(=O)Nc2ccc(C)c(C)c2)n1 | - | 0 | 0
CN(C)CCN=Cc1c(O)n(Cc2ccccc2)c(=O)c2ccccc12 | 0 | ? | 12.6µM
Cc1cccn2c(=O)c(/C=N/O)c(N3CCOCC3)nc12 | 0 | 0 | 0
COc1ccc(-n2nc3c(c2NC(=O)C2CC(=O)N(c4ccccc4)C2)CS(=O)(=O)C3)cc1 (stereo unspecified) | - | 0 | 0
CC(=O)Oc1ccc(C2(c3ccc(OC(C)=O)cc3)C(=O)Nc3ccccc32)cc1 | 0 | 0 | 0
COc1ccc(S(=O)(=O)N=Nc2c(O)[nH]c3ccccc23)cc1 | 0 | 0 | 0
